Test results reported in ChEMBL document CHEMBL1157539, “Thousands of chemical starting points for antimalarial lead identification” (Nature, 2010).

Assays:
Type in all cases: functional
[1] = test system: Plasmodium falciparum; assay: GSK_TCMDC: Inhibition of Plasmodium falciparum 3D7 in whole red blood cells, using parasite LDH activity as an index of growth. Test compounds present at 2uM
[2] = test system: Plasmodium falciparum; assay: GSK_TCMDC: Inhibition of Plasmodium falciparum Dd2 in whole red blood cells, using parasite LDH activity as an index of growth. Test compounds present at 2uM
[3] = test system: HepG2; assay: GSK_TCMDC: Percent inhibition of human HepG2 cell line. Test compounds present at 10uM.

`CC[C@H](C)CNC(=O)c1cncc(-c2ccc(CNC3Cc4ccccc4C3)cc2)c1.O=C(O)C(F)(F)F` gave an Inhibition [1] of 100%, an Inhibition [2] of 95% and an Inhibition [3] of 14%.

`O=C(c1ccc(Cl)cc1Cl)N1CCCC(C(F)(F)F)C1` (configuration not stated) was tested, and the Inhibition [1] was 95%, the Inhibition [2] was 47% and the Inhibition [3] was 6%.

`O=C(Nc1ccccc1)N(Cc1ccccc1-c1cccc(CNCCc2ccccc2)c1)C1CCN(Cc2ccccc2)CC1.O=C(O)C(F)(F)F` showed an Inhibition [1] of 100%, an Inhibition [2] of 59% and an Inhibition [3] of 95%.

With `O=C(Nc1cccc(CN2CCCN(Cc3cccc(O)c3)CC2)c1)c1ccc(Cl)c(Cl)c1.O=C(O)C(F)(F)F` the Inhibition [1] was 100%, the Inhibition [2] was 79% and the Inhibition [3] was 25%.

In the case of `CCNc1cc(C(=O)N[C@@H](Cc2cc(F)cc(F)c2)[C@H](O)CNCc2cccc(C(F)(F)F)c2)cc(N2CCCCS2(=O)=O)c1.Cl`, the Inhibition [1] is reported as 99%, the Inhibition [2] is reported as 80% and the Inhibition [3] is reported as 1%.

In the case of `COc1cccc(CNC(=O)NC2CCN(c3ccnc(Nc4cc(OC)c(OC)c(OC)c4)n3)C2)c1` (configuration not stated), the Inhibition [1] is reported as 93%, the Inhibition [2] is reported as 84% and the Inhibition [3] is reported as 15%.

Compound `CCc1c(C(=O)NC2CCC(N3CCC(c4ccccc4OC)CC3)CC2)[nH]c2ccc(Br)cc12` (configuration not stated) has an Inhibition [1] of 100%, an Inhibition [2] of 98% and an Inhibition [3] of 85%.

Work on `c1cncc(-c2cc(N3CCCCC3)nc(-c3ccncc3)n2)c1` yielded an Inhibition [1] of 99%, an Inhibition [2] of 46% and an Inhibition [3] of 18%.

In the case of `CCc1ccc(NC(=O)c2ccc(CN3CCCN(Cc4ccc(C)s4)CC3)cc2)cc1.O=C(O)C(F)(F)F`, the Inhibition [1] is reported as 87%, the Inhibition [2] is reported as 0% and the Inhibition [3] is reported as 48%.

Compound `COc1ccccc1N1CCN(C(C(=O)NCc2ccc(C)cc2)c2ccc(C)cc2)CC1` (configuration not stated) has an Inhibition [1] of 92%, an Inhibition [2] of 79% and an Inhibition [3] of 12%.

`CC(=O)Nc1cccc(C(=O)Nc2ccc(-c3cccc(-c4nc5cccc(C)c5[nH]4)c3)cc2)c1` was tested, and the Inhibition [1] was 100%, the Inhibition [2] was 50% and the Inhibition [3] was 86%.

With `CC(C)(C)c1ccc(NC(=O)c2cccc(CN3CCCN(Cc4cccc(O)c4)CC3)c2)cc1.O=C(O)C(F)(F)F` the Inhibition [1] was 100%, the Inhibition [2] was 69% and the Inhibition [3] was 97%.

Compound `Cc1cc(N2CCCC2)nc(Nc2ccc(NC(=O)Cc3ccccc3)cc2)n1` has an Inhibition [1] of 100%, an Inhibition [2] of 72% and an Inhibition [3] of 71%.

Work on `CC(Cc1ccc(CN(CC(N)=O)Cc2ccc(CC(C)NCCc3cccc(Cl)c3)cc2)cc1)NCCc1cccc(Cl)c1.O=C(O)C(F)(F)F` (configuration not stated) yielded an Inhibition [1] of 95%, an Inhibition [2] of 68% and an Inhibition [3] of 26%.

`Cc1nc(-c2ccc(C#N)cc2)sc1C(=O)NCCCCN1CCC(c2ccc3c(c2OCCO)CCCC3)CC1.Cl` was tested, and the Inhibition [1] was 99%, the Inhibition [2] was 10% and the Inhibition [3] was 14%.

In the case of `Cc1c[nH]c2cc(/C=C/C(=O)NC3CCC(CCN4CCc5ccc(C#N)cc5CC4)CC3)ccc12.Cl` (configuration not stated), the Inhibition [1] is reported as 95%, the Inhibition [2] is reported as 59% and the Inhibition [3] is reported as 0%.

`CNC(=O)Cc1ccc(C(=O)Nc2cccc(-c3cccc(-c4nc5cccc(C)c5[nH]4)c3)c2)cc1` was tested, and the Inhibition [1] was 96%, the Inhibition [2] was 53% and the Inhibition [3] was 15%.

`COc1ccc(NC(=O)[C@H](CC(C)C)Nc2cc(C)nc(Nc3ccccc3)n2)cc1.O=C(O)C(F)(F)F` was tested, and the Inhibition [1] was 100%, the Inhibition [2] was 92% and the Inhibition [3] was 25%.

With `O=c1cc(NCCCNC2CCOc3c(Cl)cccc32)[nH]c2ccccc12` (configuration not stated) the Inhibition [1] was 96%, the Inhibition [2] was 27% and the Inhibition [3] was 0%.

With `COc1cc(F)c2ncc(Cl)c(CCN3CCC(NCc4cc5c(cn4)OCCO5)CC3)c2c1.Cl` the Inhibition [1] was 89%, the Inhibition [2] was 57% and the Inhibition [3] was 2%.

`CCCc1cn2c3c(cc(C(=O)N[C@@H](Cc4ccccc4)[C@H](O)CNC4CCOCC4)cc13)N(CC)S(=O)(=O)CC2.O=CO` was tested, and the Inhibition [1] was 97%, the Inhibition [2] was 98% and the Inhibition [3] was 2%.

`COc1ccc2nc3cc(Cl)ccc3c(NCCNCC(O)CO)c2n1.Cl` (configuration not stated) gave an Inhibition [1] of 100%, an Inhibition [2] of 100% and an Inhibition [3] of 12%.

With `N#Cc1ccc(CN2CCCN(c3ccc(NC(=O)c4ccc(F)cc4)cc3)CC2)cc1.O=C(O)C(F)(F)F` the Inhibition [1] was 90%, the Inhibition [2] was 61% and the Inhibition [3] was 12%.

`Cc1cccc2nc(-c3cccc(-c4cccc(CNCc5cccc(N)c5)c4)c3)[nH]c12.O=C(O)C(F)(F)F` showed an Inhibition [1] of 100%, an Inhibition [2] of 73% and an Inhibition [3] of 14%.

Compound `CCC(=O)N1CCc2cc(Br)cc(S(=O)(=O)N3CC(C)CC(C)C3)c21` (configuration not stated) has an Inhibition [1] of 85%, an Inhibition [2] of 84% and an Inhibition [3] of 5%.

`COc1cc2nc(N(C)Cc3cc4c(Cl)cccc4s3)nc(N)c2cc1OC.Cl` showed an Inhibition [1] of 90%, an Inhibition [2] of 27% and an Inhibition [3] of 32%.

For `Oc1ccc(Cl)c2c1C(c1ccccc1)=NCC2`, the Inhibition [1] was 95%, the Inhibition [2] was 43% and the Inhibition [3] was 0%.

Work on `CCN(CC)CCN(Cc1ccc(-c2ccc(C(F)(F)F)cc2)cc1)C(=O)Cn1c(CCc2cc(F)ccc2F)nc(=O)c2ccccc21.O=C(O)C(O)C(O)C(=O)O` yielded an Inhibition [1] of 98%, an Inhibition [2] of 52% and an Inhibition [3] of 42%.

For `O=C(Cn1c(=O)oc2ccccc21)N1CCC(n2c(=O)n(CCCN3CCOCC3)c3ccccc32)CC1`, the Inhibition [1] was 99%, the Inhibition [2] was 100% and the Inhibition [3] was 11%.
